# Hits are enriched below; roughly 6.6% of the tested compounds scored in any of these assays.
# KB-V1 cytotox: qHTS assay for MDR1-selective chemotherapeutics: Primary screen using the drug-selected MDR subline cells KB-V1. KB-V1 MDR cells viability, CellTiter-Glo, 72 h. Potency, µM (doses to about 46.1 µM), actives largely listed as cytotoxic. 400,000 tested, 3.4% active; further: on the % scale 0 is the no-effect control and ±100 the full control effect; nearly all actives have a fitted effect of over 60% in size
#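 KB-V1, DMEM (no phenol red) + 10% FBS; cpd pin-transferred, titration series; 72 h, 37 degrees C; CellTiter-Glo, luminescence. Data normalized, curve-fit.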
# KB-3-1 tox: qHTS assay for MDR1-selective chemotherapeutics: Primary screen using the parental adenocarcinoma cell KB-3-1; Potency, µM (highest dose often 46.1 µM), usual class: cytotoxic; AID 1347075, 2019; KB-3-1 viability, CellTiter-Glo ATP luminescence, 72 h; 400,000 tested, 1.4% active; further: on the % scale 0 is the no-effect control and ±100 the full control effect; nearly all actives have a fitted effect of over 60% in size
#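 Cells are dispensed, compounds pinned in, plates held at 37 °C for 72 h, then CellTiter-Glo is added and luminescence read after 10 minutes. Cell line: parental KB-3-1 in phenol-red-free DMEM, 10% FBS.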
# TGFb inhibitor: qHTS for Inhibitors of TGF-b; Potency, µM (top dose mostly 46.1 µM), for the others: at the highest dose activity, negative = inhibition, usual class: inhibitors; AID 588855, 2011; HepG2 CAGA-GFP TGF-b/SMAD3 reporter, GFP fluorescence, 18 h; TGF-beta stimulated, 500 pg/mL final; 410,000 tested, 1.2% active; further: on the % scale 0 is the no-effect control and ±100 the full control effect; nearly all actives have a fitted effect of over 65% in size
#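 TGF-beta reporter screen: HEPG2 CAGA-GFP, 1% FBS, 500 pg/mL TGF-beta final, 18 h; per-cell GFP summed per well; curves fitted and categorized by class.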
# HT1080-NT tox: qHTS for induction of synthetic lethality in tumor cells producing 2HG: qHTS for the HT-1080-NT fibrosarcoma cell line; HT-1080-NT fibrosarcoma viability, CellTiter-Glo ATP luminescence, 48 h; Potency, µM (top dose mostly 46.1 µM), for the others: at the highest dose activity, negative = less viability, most hits filed as cytotoxic; 360,000 tested, 1.6% active; AID 686970, 2013;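 further: NT is the 2HG producing partner of a matched IDH1 knockdown line; 0% = DMSO-treated cells and -100% = media-only wells without cells; nearly all actives have a fitted effect of over 55% in size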
#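 Luminescent CellTiter-Glo readout after 48 hours of compound exposure at 37 degrees C defined viability of HT-1080-NT cells. Activity was normalized to DMSO wells and cell-free media wells; concentration-response curves were fitted and assigned curve classes.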
# HepG2 viability: qHTS for Inhibitors of TGF-b: Cytotox Counterscreen; AID 588856, 2011; HepG2 CAGA-GFP viability, ATP luminescence, 18 h; 410,000 tested, 0.76% active; Potency, µM (top dose mostly 46.1 µM), for inactives: at the top dose activity change, negative = cytotoxicity, most hits filed as cytotoxic
#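 HepG2 CAGA-GFP cells (1000/well, DMEM with 1% FBS) received compound, then TGF-beta at 500 pg/mL final, and were incubated 18 hours at 37 degrees C. Viability was read by CellTiter-Glo luminescence. Media-only wells were set as complete cell-killing and DMSO as no toxicity.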
# HT1080 IDH1KD tx: qHTS for induction of synthetic lethality in tumor cells producing 2HG: qHTS for the HT-1080-IDH1KD cell line; HT-1080 IDH1 knockdown viability, ATP luminescence, 48 h; Potency, µM (titrated, usually from 46.1 µM), inactives show top-dose activity, negative = toxicity, actives largely listed as cytotoxic; 360,000 tested, 2% active;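 further: 0% = DMSO wells and -100% = cell-free medium wells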
#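 % activity derives from luminescence (CellTiter-Glo), normalised to DMSO and no-cell wells. HT-1080-IDH1KD cells, 750/well, had 48 h compound exposure at 37 °C.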
# The depositor's hits bear a star; i = inactive; ? = inconclusive; / = no result shown; ! = not active in a repeat. The call rests on the fitted dose curve; in most records, active means well fitted curve in the direction sought with a large enough effect; inconclusive means small, poorly fitted or top-dose-only effect, or another doubt; inactive means no such curve, though single readings can be large; an effect the other way counts as inactive or inconclusive. Potency means the concentration at half of the fitted maximal effect.
SMILES,KB-V1 cytotox,KB-3-1 tox,TGFb inhibitor,HT1080-NT tox,HepG2 viability,HT1080 IDH1KD tx
COc1ccc(-c2cc(-c3nnc(COC(=O)CC4CC5CCC4C5)o3)c3ccccc3n2)cc1OC (centres undefined),9.2µM*,?,-25%,-10%,-22%,-11%
CC(C)N(C(=O)Cn1c(SCC(=O)NCc2ccc3c(c2)OCO3)nc2ccccc21)C(C)C,i,i,17%,0%,3%,-1%
O=S(=O)(c1ccc(Cl)cc1)N1CCN(Cc2c[nH]c3ccccc23)CC1,i,i,-9%,-1%,2%,3%
C=CCc1c(C)nc(-c2ccccc2)nc1N/N=C/c1ccccc1,i,i,?,-1%,-49%,0%
Cc1ccc(Cn2c(=O)c3cccnc3n(Cc3ccc(F)cc3)c2=O)cc1,?,i,-4%,/,2%,/
Cc1ccc(-c2nc3sc(CCNS(=O)(=O)c4cc(F)ccc4F)c(C)n3n2)cc1,/,/,6.3µM*,/,-3%,/
COc1ccc(-c2ccc(N(C)C)cc2)cc1[C@H]1[C@@H]2C=CCC[C@@]2(C)C(=O)N1Cc1ccccc1,?,18µM*,?,?,-9%,?
OC[C@@H]1CN(Cc2ccc(Cl)cc2)C[C@H](n2cnc3c(NC4CC4)ncnc32)O1,i,i,-7%,?,-3%,2%
O=C(c1cc([N+](=O)[O-])ccc1Cl)N1CCN(Cc2ccccc2)CC1,i,i,-5%,1%,14µM*,-4%
Cc1ccc2c3c(cccc13)-c1ccccc1C2=O,?,i,-16%,-3%,-31%,-21%
C/C(=C1/C=Nc2ccccc21)c1ccc(N(C)C)cc1,?,?,?,/,-42%,/
N#C/C(=C/c1ccco1)C(N)=S,i,i,-1%,?,-26%,0%
CCc1ccc(OCC(=O)NC(C)(C)C)cc1,i,i,4%,2%,-25%,12%
Cc1ccccc1N=Cc1cccc(O)c1O,?,i,16µM*,-13%,-56%,15µM*
COc1cc(OC)cc(C(=O)NCC(=O)N2CC=C(c3ccccc3)CC2)c1,7.3µM*,5.8µM*,-29%,16µM*,4%,13µM*
COc1cccc(-c2cc(C(=O)Nc3cc(OC)c(OC)c(OC)c3)on2)c1,?,9.2µM*,1%,/,-18%,/
CC(/C=N/NC(=O)c1ccncc1)=C\c1ccc(C(C)C)cc1,10µM*,i,26%,-16%,-13%,-22%
COc1ccc(C(=O)c2c(N)c(-c3nc(-c4ccccc4)cs3)c3ccccn23)cc1,i,i,8%,/,-17%,/
CC(C)(C)n1nnnc1C(c1cccc(C(F)(F)F)c1)N1CCC(O)CC1 (centres undefined),i,0.0046µM*,15%,12%,0%,-5%
CCSC1=N/C(=C\c2cccnc2)C(=O)N1c1ccccc1,18µM*,i,0%,8%,-1%,1%
CSc1ccc(C2C(C#N)=C(N)Oc3cc4c(cc32)OCO4)cc1 (centres undefined),4.6µM*,i,13µM*,18µM*,-39%,?
O=C1CCc2cc([S+](=O)([O-])Nc3ccc(N[S+](=O)([O-])c4ccc5c(c4)CCC(=O)N5)cc3)ccc2N1,i,i,/,/,/,/
C/C(=N\NC(=O)Cn1c(C)nc2ccccc21)c1cccs1,15µM*,i,-3%,?,-4%,-26%
Cc1ccc(C(=O)N2CCCN(c3nc4cc5c(cc4cc3C#N)OCO5)CC2)cc1,23µM*,?,-21%,?,-3%,21µM*
Cc1ccc(/C=N/NC(=O)c2cc(-c3cccnc3)nc3ccccc23)cc1,2.9µM*,2.9µM*,?,1.5µM*,3%,1.3µM*
SMILES,KB-V1 cytotox,KB-3-1 tox,TGFb inhibitor,HT1080-NT tox,HepG2 viability,HT1080 IDH1KD tx
Cc1ccn(-c2ccc(NC(=O)c3cccs3)cc2)n1,12µM*,21µM*,-3%,?,-49%,?
CCOC(=O)c1c(C)[nH]c(C(=O)N/N=C\c2ccccc2O)c1C,2.1µM*,?,-33%,7.3µM*,-33%,5.8µM*
CCN(CC)c1ccc(C=Nc2cc(C)ccc2C)c(O)c1,23µM*,?,-13%,1%,-8%,-8%
Cc1ccc(-n2ncc3c(NCCC4=CCCCC4)ncnc32)cc1,i,i,9%,/,-14%,/
CC(C)(C)c1ccc(C(=O)NCCc2csc3nc(-c4ccccc4F)nn23)cc1,i,i,18µM*,/,-22%,/
CCCc1nnc(NC(=O)Cn2c(=O)sc3ccccc32)s1,18µM*,i,1%,-3%,9%,4%
Cc1ccc(C)c(OCC(=O)N/N=C/c2c(C)nn(-c3ccccc3)c2Cl)c1C,8.2µM*,?,-46%,12%,4%,4%
Cc1ccccc1-c1cnc(C(O)c2ccc(Cl)c(F)c2)[nH]1 (centres undefined),i,i,-21%,-20%,3.2µM*,-15%
CCOC(=O)C1=C(N)Oc2cc(O)ccc2C1c1cccc([N+](=O)[O-])c1 (centres undefined),?,?,-24%,7.3µM*,5%,5.8µM*
CCCOc1ccc(-c2nc(C#N)c(NCCCn3ccnc3)o2)cc1,i,?,5%,?,-25%,?
Cc1cccc(NC(=O)CCS(=O)(=O)c2cc(Br)cc3c2N(C(=O)C2CC2)CC3)c1,i,i,1%,/,-3%,/
COc1cccc(NC(=O)CN2C(=O)CC(c3ccco3)Sc3ccccc32)c1 (centres undefined),?,?,-12%,/,-28%,/
COc1ccc2c(c1)CC(C(=O)Nc1cc(Cl)ccc1C)CO2 (centres undefined),/,/,-13%,/,-11%,/
O=C(c1noc2c1CCCCC2)N1CCN(c2cccc(Cl)c2)CC1,/,/,0%,/,1%,/
CCOC(=O)c1ccccc1NC(=O)N1CCC(CN2CCCCC2)CC1,i,i,-16%,/,-4%,/
O=C(c1csc2ccccc12)N1CCN(c2ccc(Cl)c(Cl)c2)CC1,i,i,-7%,1%,8%,22%
CCN(CC)Cc1cc2[nH]c3c4ccc(Cl)cc4ncc3c2cc1OC,i,i,-21%,22µM*!,-43%,?
Clc1ccc(-c2nnc(-c3ccc(Br)cc3)c(N3CCSCC3)n2)cc1,i,i,0%,0%,-3%,1%

# Source: PubChem BioAssay (National Center for Advancing Translational Sciences (NCATS))
